# Source: PubChem
# A selection: hits, their analogues and other compounds. The true share with any hit is near 5.7%.
# VP16 counter – Gal4-VP16 reporter inhibition counter-screen. Drosophila S2 Gal4-VP16 UAS-luciferase, luminescence, 20 h. hit rate 3.5% among 310,000. Potency, µM (titrated, usually from 53.6 µM), without a hit: top-dose activity, negative = inhibition, usual class: inhibitors;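 note: Gal4-VP16 expression switched on by copper sulfate through the metallothionein promoter; nearly all actives have a fitted effect of over 50% in size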
# NPSR antag – antagonists of human neuropeptide S receptor cAMP signaling; Potency, µM (series often up to 38.3 µM), without a hit: top-dose activity change, negative = inhibition, usual class: inhibitors; hit rate 1% among 220,000; CHO-NPSR cells, cAMP TR-FRET, antagonist mode; Q6W5P4; note: nearly all actives have a fitted effect of over 50% in size
# Target sequence (Q6W5P4 whole entry, looked up): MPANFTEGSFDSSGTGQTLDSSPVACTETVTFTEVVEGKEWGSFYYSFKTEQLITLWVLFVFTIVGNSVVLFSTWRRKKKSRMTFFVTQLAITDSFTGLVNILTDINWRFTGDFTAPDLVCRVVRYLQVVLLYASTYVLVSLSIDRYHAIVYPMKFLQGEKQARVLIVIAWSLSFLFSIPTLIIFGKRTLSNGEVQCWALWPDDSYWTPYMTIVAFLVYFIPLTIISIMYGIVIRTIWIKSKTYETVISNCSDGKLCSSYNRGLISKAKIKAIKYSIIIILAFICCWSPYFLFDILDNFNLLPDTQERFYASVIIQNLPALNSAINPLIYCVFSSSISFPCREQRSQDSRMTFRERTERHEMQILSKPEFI
# RORgamma inh – blocks mouse ROR gamma transcriptional activity. P51450. Drosophila S2 Gal4-RORgamma UAS-luciferase reporter, 20 h. Potency, µM (doses to about 53.6 µM), without a hit: at the highest dose activity change, negative = inhibition, usual class: inhibitors. hit rate 5.4% among 310,000. AID 2551; note: nearly all actives have a fitted effect of over 60% in size
#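 Drosophila Schneider cells stably carrying a metallothionein-driven Gal4 DBD–ROR gamma fusion and a UAS-Photinus luciferase reporter were exposed to compound for 1 hr, then induced with copper sulfate (700 uM final) for 20 hr at ambient temperature before luminescence reading.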
# B2AR arrestin – beta2AR (human) beta-arrestin recruitment activity | beta-arrestin recruitment to beta2AR, cell-based reporter | Potency, µM (highest dose often 46.1 µM), inactives show top-dose activation, usual class: activators | hit rate 0.02% among 330,000 | AID 492947;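 note: 0% = DMSO controls and full agonism = EC100 isoproterenol or metaproterenol; nearly all actives have a fitted effect of over 65% in size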
# * hit, by the source's call; ? = inconclusive; nt = no result given; [ ] = remark or other dose. Calls come from the whole dose curve; as a rule, active = well fitted curve in the direction sought with a large enough effect; inconclusive = small, poorly fitted or top-dose-only effect, or another doubt; inactive = no such curve, though single readings can be large; an effect the other way counts as inactive or inconclusive. Unless noted, % is set by controls: 0 for no effect and ±100 for the full control effect; potency is the fitted concentration of half-maximal effect.
SMILES,VP16 counter,NPSR antag,RORgamma inh,B2AR arrestin
O=C(/C=C/c1ccc(O)cc1)c1ccc(NC2=C(N3CCCCC3)C(=O)c3ccccc3C2=O)cc1,?,?,0.32µM*,0%
O=c1[nH]cnc2c1sc1nc(-c3ccccc3)c3c(c12)CCCC3,?,2%,19%,0%
CCOC(=O)C1(CC2CCCCO2)CCN(C(=O)NCc2ccccc2)CC1 (stereo unspecified),5%,2%,-25%,-1%
CCn1c(CC(=O)Nc2ccccc2)n[nH]c1=S,-3%,-3%,?,1%
COc1ccccc1Nc1nc(-c2sc(NC(=O)C(C)(C)C)nc2C)cs1,6.3µM*,?,?,-3%
COc1cc(CNS(=O)(=O)c2ccc3c(c2)CC(C)N3C(=O)C2CCC2)cc(OC)c1OC (stereo unspecified),6.3µM*,nt,-42%,0%
Fc1ccccc1COc1ccc(/C=N/NC(=S)NCc2ccccc2)cc1,1µM*,-3%[46.1 µM],0.89µM*,0%
O=C(NN=C(c1ccccc1)c1ccccn1)c1ccccc1,nt,nt,nt,-1%
O=C(NNC(=O)c1ccccc1OCc1ccc(F)cc1)c1ccccc1O,10µM*,nt,4.5µM*,0%
CC(C)(C)CC(=O)NC(=S)Nc1ccccc1[N+](=O)[O-],?,-1%,6.3µM*,0%
O=C(COC(=O)CN1C(=O)c2ccccc2C1=O)Nc1cccc(F)c1,nt,nt,nt,0%
O=c1cnc2cncnc2n1Cc1ccc(F)cc1,5%,nt,7%,nt
COC(=O)/C=C\CCc1coc(/C=C\CNC(=O)OC)n1,5%[10 µM],nt,-2%[10 µM],nt
CCOc1ccc(-c2cnc3ccccc3n2)cc1,8.9µM*,-17%,3.5µM*,0%
c1ccc(-c2nnsc2-c2ccccc2)cc1,16%,nt,6%,0%
Cc1nn(-c2ccccc2)c(Cl)c1C(=O)Nc1nnc(C2CCCC2)s1,?,-15%[46.1 µM],7.9µM*,0%
Cc1ccc(SCCC(=O)N/N=C/c2cccnc2)cc1,-4%,-1%,?,0%
CC(C)Oc1cccc(C(=O)NC(=S)Nc2ccc(N3CCN(C)CC3)cc2)c1,?,-18%,5.6µM*,3%
COc1cccc(C(=O)NCC(=O)OCC(=O)C(C)(C)C)c1,-3%,22%,2.5µM*,0%
O=C(NC1CCCCC1)C(c1ccc2ncccc2c1)N(Cc1ccccc1)C(=O)c1cccs1 (stereo unspecified),-4%,?,-6%,1%
Cc1cccc(C)c1NC1=NC(=S)N(c2ccc(C(=O)O)cc2)C12CCCCC2,2%,-29%,20%,0%
O=C(NC(=S)NCCO)c1sc2ccccc2c1Cl,-19%,-3%,11µM*,-1%
O=C(O)Cc1ccc(NC(=S)NCc2ccco2)cc1,-17%,6%,2%,-2%
O=C1OC(c2ccc(F)cc2)=C/C1=C\c1ccc([N+](=O)[O-])o1,?,-38%,-40%,0%
Cc1nc2ccccc2n1-c1ccccc1,-12%,-5%[46.1 µM],0%,0%
SMILES,VP16 counter,NPSR antag,RORgamma inh,B2AR arrestin
S=c1[nH]nc(-c2cccnc2)n1C1CCCCC1,?,9%,?,-1%
Cc1cc(Br)ccc1NC(=O)C1C2CCC(O2)C1C(=O)O (stereo unspecified),2%,nt,67%,1%
CCCCNC(=S)NNC(=O)c1cccnc1,11µM*,0%[46.1 µM],?,-1%
C(=C\c1nc2ccccc2[nH]1)/c1ccccc1,8.9µM*,-11%[46.1 µM],7.1µM*,0%
CCN1CCN(CCNC(=O)c2ccc(/C=C3/Sc4ccccc4N(Cc4cccc(Cl)c4)C3=O)cc2)CC1,?,-26%,-43%,-1%
COc1ccccc1NC(=O)c1cc2cc(Br)ccc2cc1O,8.9µM*,?,?,-1%
Cc1cc(N2CCCC2=O)cc(C)c1S(=O)(=O)NCCOc1ccc(C(C)(C)C)cc1,3.2µM*,?,?,0%
Cc1ccc(-c2nnc(Nc3ccccc3)o2)cc1,14µM*,-12%[46.1 µM],5µM*,0%
O=C(CS(=O)(=O)Cc1ccccc1)Nc1nc2c(s1)CCCC2,15%,-16%[46.1 µM],31%,0%
C/C(=N\NC(=O)c1ccc(Br)cc1)c1cccc(NC(=O)c2cccnc2)c1,1%[10 µM],-6%,18µM*,0%
O=C(NCCc1cccs1)C(c1ccccc1)c1ccccc1,1%,nt,3%,-1%
Cc1cccc(-n2nc(C(=O)c3ccco3)cc(-c3nc4ccccc4[nH]3)c2=N)c1,5µM*,-7%,2.5µM*,0%
O=C(CNC(=O)[C@@H]1Cc2ccccc2CN1)Nc1ccc2c(c1)OCCO2,5%,nt,4%,0%
COc1ccc(/C=C/C2=C[C@]3(C)C[C@]2(C)[C@H](c2ccc(OC)cc2)CC3=O)cc1,3%,nt,24%,nt
COc1ccc(-c2cn3cccc(C)c3n2)cc1F,-14%,16%,-5%,-1%
CC(C)(C)C1CCC(=NNc2ncc(C(F)(F)F)cc2Cl)CC1 (stereo unspecified),11µM*,-1%[46.1 µM],28µM*,0%
Cc1ccccc1-c1nc(-c2cccnc2)no1,28%,-11%[46.1 µM],-2%,-1%
COc1cc(NC(=S)Nc2ccccn2)cc(OC)c1,5.6µM*,-14%,2.5µM*,4%
Cc1ccccc1-n1nc(C(=O)c2cccs2)cc(-c2nc3ccccc3[nH]2)c1=N,0.89µM*,-15%[46.1 µM],0.71µM*,0%
CCCc1nnc(NC(=O)c2nc(S(=O)(=O)Cc3cccc(C)c3)ncc2Cl)s1,?,nt,?,0%
Cc1cccc(N2CCN(C(=O)CCCOc3ccccc3)CC2)c1C,-7%,-22%[46.1 µM],21%,0%
CCCCCCN1C=CC(=C2C(=O)c3ccccc3C2=O)C=C1,-9%,7%,23%,0%
CC1CCc2cc(F)ccc2N1S(=O)(=O)c1ccc(F)cc1 (stereo unspecified),1%,nt,10µM*,0%
CC(NC(=S)Nc1ccccc1C(F)(F)F)C1CC2CCC1C2 (stereo unspecified),10µM*,-39%,3.2µM*,0%
C/C(=N\NC(=O)c1cccc([N+](=O)[O-])c1)c1ccncc1,-14%,7%,-41%,0%
SMILES,VP16 counter,NPSR antag,RORgamma inh,B2AR arrestin
COC(=O)C1=C(C)N(c2ccccc2)C(=S)NC1c1ccccc1C(F)(F)F (stereo unspecified),?,-34%,3.2µM*,0%
COc1ccc(C(=O)O/N=C(\N)c2ccccc2)c(OC)c1,8.9µM*,10%,4.5µM*,-1%
O=C(NC(=S)N1CCN(c2ccc([N+](=O)[O-])cc2)CC1)c1ccccc1F,1µM*,-29%,0.56µM*,0%
COc1ccc(/C=N/NC(=O)CCC(=O)Nc2ccc(F)cc2)c(OC)c1,2%,nt,20%[1.91 µM],0%
CCOc1ccc(-n2c(O)c(/C=N/NC(=O)C3COc4ccccc4O3)c3ccccc3c2=O)cc1 (stereo unspecified),4.5µM*,-21%,3.2µM*,-1%
O=C(Nc1ccncc1)c1cc(F)cc(F)c1,25µM*,12%[46.1 µM],?,0%
CN1CCN(C(=S)c2cn(CCOc3ccccc3)c3ccccc23)CC1,?,-33%,11µM*,0%
